# Laboratory results published in PubChem BioAssay (NCATS).
# Records with an inconclusive call do not appear. A call without a number means that no potency is given here. Active and inactive are the calls of the source. Calls come from the whole dose curve; as a rule, active = well fitted activation curve with a large enough effect; inconclusive = small, poorly fitted or top-dose-only effect; inactive = no such curve, though single readings can be large or run the other way.
# Test: Validation screen for small molecules that induce genotoxicity in human embryonic kidney (HEK293T) cells expressing luciferase-tagged ELG1 (AID 493106)
# Conditions: luminescence; series mostly up to 46.1 µM
# Description: NIH Molecular Libraries Probe Production Network [MLPCN]
# NIH Chemical Genomics Center [NCGC]
# Assay Provider: Kyungjae Myung, NHGRI, NIH
# Keywords: MLPCN, qHTS, NCGC, genotoxicity, cancer
# Cancer cells divide rapidly compared to normal cells in the body. During cell division, cancer cells need to duplicate their genome by DNA replication. The failure of genome duplication leads to cancer cells' death. Therefore, inhibitors of DNA replication could specifically kill cancer cells. Based on this concept, many chemotherapeutic agents were developed and have been used to treat cancer patients. However, there are a limited number of agents available in the clinical setting, and some of those that do exist have low efficacy and severe side effects. Therefore, if we can find the compounds that effectively block DNA replication either by directly damaging DNA or by inhibiting other cellular mechanisms, the options for cancer treatment will be broadened. With this in mind, we developed a quantitative high-throughput ELG1-luciferase reporter gene assay. Since the level of human ELG1 protein is enhanced in response to genetic stresses, increases in luciferase activity can be used to identify compounds that cause genetic stress.
# For genotoxicity screening, 2,000 cells in 5 uL/well were dispensed into white, solid-bottom 1536-well plates using a solenoid-based dispenser. Following transfer of 23 nL compound or DMSO vehicle by a pin tool, the plates were incubated 16 hr at 37 °C and 5% CO2. 5 ul ONE-Glo (Promega) was then added to each plate and following a 30 min incubation at room temperature, luciferase activity was quantified on a ViewLux CCD-based plate reader.
# Potency is the fitted concentration of half-maximal effect.
row,Structure (SMILES),Potency
1,NCCCNCCSP(=O)(O)O,inactive
2,CC(C)[N+](C)(CCOC(=O)C1c2ccccc2Oc2ccccc21)C(C)C,inactive
3,O=C1NCN(c2ccccc2)C12CCN(CCCC(c1ccc(F)cc1)c1ccc(F)cc1)CC2,inactive
4,NS(=O)(=O)c1cc2c(cc1Cl)NC(C1CC3C=CC1C3)NS2(=O)=O (stereo not given),inactive
5,COC(=O)[C@H]1[C@H]2C[C@@H]3c4[nH]c5cc(OC)ccc5c4CCN3C[C@H]2C[C@@H](OC(=O)c2cc(OC)c(OC)c(OC)c2)[C@@H]1OC,inactive
6,COc1cc(C(=O)OCCCN2CCCN(CCCOC(=O)c3cc(OC)c(OC)c(OC)c3)CC2)cc(OC)c1OC,16.4 µM (active)
7,N[C@@H](COP(=O)(O)O)C(=O)O,inactive
8,CC(C)NCC(O)c1cc(O)cc(O)c1 (stereo not given),inactive
9,CN/C(=C\[N+](=O)[O-])NCCSCc1ccc(CN(C)C)o1,inactive
10,CCNC(=O)N1CCN(CCCC(c2ccc(F)cc2)c2ccc(F)cc2)CC1,inactive
11,NC(Cc1ccc(Cl)cc1)C(=O)O (stereo not given),inactive
12,CN1C(=O)CC[C@H]1c1cccnc1,inactive
13,COC(=O)[C@@H](N)Cc1ccc(O)c(O)c1,inactive
14,NC(N)=N/N=C/c1c(Cl)cccc1Cl,inactive
15,C[C@]12CCC(=O)C=C1CC[C@@H]1[C@@H]2CC[C@@]2(C)[C@H]1CC[C@]2(O)C(=O)CO,inactive
16,COC(=O)C1=C(C)NC(C)=C(C(=O)OCCN(C)Cc2ccccc2)C1c1cccc([N+](=O)[O-])c1 (stereo not given),inactive
17,C[N+](C)(C)CCCCCCCCCC[N+](C)(C)C,inactive
18,CCN(CC)CC(=O)Nc1c(C)cccc1C,inactive
19,CC(C)NNC(=O)c1ccncc1,inactive
20,Cc1nc2sccn2c(=O)c1CCN1CCC(=C(c2ccc(F)cc2)c2ccc(F)cc2)CC1,inactive

row,Structure (SMILES),Potency
1,CC(=O)[C@@]1(O)CC[C@H]2[C@@H]3CCC4=CC(=O)CC[C@]4(C)[C@H]3CC[C@@]21C,inactive
2,CC(=O)OCC1=C(C(=O)O)N2C(=O)[C@@H](NC(=O)Cc3cccs3)[C@H]2SC1,inactive
3,CCCCCCCC/C=C\CCCCCCCC(=O)NCc1ccc(O)c(OC)c1,inactive
4,CN1CCN(C2=Nc3ccccc3Oc3ccc(Cl)cc32)CC1,inactive
5,COCCCC/C(=N\OCCN)c1ccc(C(F)(F)F)cc1,inactive
6,NC(=O)N1c2ccccc2C=Cc2ccccc21,inactive
7,O=C(O)CCCCCCCC(=O)O,inactive
8,CCCN(CCC)CCc1cccc2c1CC(=O)N2,inactive
9,CCCCNc1ccc(C(=O)OCCN(C)C)cc1,inactive
10,O=C1CC2(CCCC2)CC(=O)N1CCCCN1CCN(c2ncccn2)CC1,inactive
11,CCCN(CCC)C(=O)C(CCC(=O)O)NC(=O)c1ccccc1 (stereo not given),inactive
12,Cc1ccc(=O)n(-c2ccccc2)c1,inactive
13,CCOC(=O)C1=C(C)NC(C)=C(C(=O)OC)C1c1cccc(Cl)c1Cl (stereo not given),inactive
14,CSc1ccc(C(=O)c2[nH]c(=O)[nH]c2C)cc1,inactive
15,CN=C(NC#N)NCCSCc1nc[nH]c1C,inactive
16,c1cnc(N2CCN(Cc3ccc4c(c3)OCO4)CC2)nc1,inactive
17,CCn1nc(C(=O)O)c(=O)c2cc3c(cc21)OCO3,inactive
18,CN(C)CCCN1c2ccccc2Sc2ccc(C(F)(F)F)cc21,inactive
19,CCc1cccc(N(C)C(N)=Nc2cccc3ccccc23)c1,inactive
20,CNCCC(Oc1ccccc1OC)c1ccccc1 (stereo not given),inactive
